Wnt act: activators of Wnt/beta-catenin signaling | 1.2% of 300,000 active | activation, % at 9.35 µM | Wnt/beta-catenin reporter cell assay, activator, plate reader | AID 743398; in the data active = activation above about 30%, passing the limit was not always enough; inconclusive = no clear call, values can overlap the other calls
Env fusion inh: blocks HIV Env-driven cell-cell fusion. inhibition, % at 12.3 µM. HeLa-JRFL Env/CEM21 cell fusion, luciferase. 1.1% of 360,000 active;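 active = mean replicate inhibition score of at least 50 and every replicate individually at or above 50; inconclusive = only one of the two criteria met; inactive = mean below 50 and not all replicates reaching 50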
GSIS activator: primary screen for activators of insulin secretion dependent on glucose, INS-1E cells, GLuc reporter luminescence; INS-1E GLuc reporter insulin secretion, 2-3 h; activation, % at 16.6 µM; 0.61% of 370,000 active; AID 743287;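 active = lowest replicate activation of at least 40%, so every replicate reaches that level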
MITF act: MITF TRPM1 promoter activation in melanoma cells. SK-MEL-5 TRPM1-promoter luciferase, 24 h; % of positive control, neutral wells = 0. activation, % at 12.5 µM. 0.75% of 300,000 active;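 active = mean activation of at least 80% with every replicate also reaching 80%; inconclusive = mean reaches 80% but some replicate falls short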
F508del corr: CFTR F508del correction in bronchial cells | CFBE cells, YFP halide quenching; stimulated with forskolin plus potentiator P3; % fluorescence drop versus neutral controls | activity (quench increase), % at 7.58 µM | 0.36% of 350,000 active | AID 720511;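 active = mean added fluorescence quench of at least 8% versus neutral control, with both replicates also reaching 8%; inconclusive = only one of the mean or replicate conditions met; inactive = mean below 8% and not both replicates reaching 8%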;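 also: cells transiently co-express mutant CFTR-F508del with the halide-sensitive YFP; corrector assay measuring rescue of mutant channel to the surface after 24 h compound exposure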
Of the large screens only hits and unclear results are named; the others gave an inactive call; [ ] = remark or other dose. A selection: hits, their analogues and other compounds. The true share with any hit is near 2.7%.

C[C@H](CO)N1C[C@H](C)[C@H](CN(C)C(=O)Nc2ccc(F)cc2)Oc2c(NC(=O)NC3CCCCC3)cccc2C1=O	none (no result: Wnt act, MITF act)
COc1ccc(C2=CC(=O)CC(C)(C)C2)cc1	none
CN(C)CC#Cc1cccc(-c2nc(C(=O)NCCCN3CCOCC3)cc3c2[C@H](CCO)N(S(=O)C(C)(C)C)C3)c1 (stereo partly specified)	none (no result: Wnt act, GSIS activator, MITF act, F508del corr)
CC1CCN(S(=O)(=O)c2cc(C(=O)N3CCN(c4ccccc4)CC3)ccc2Br)CC1	Env fusion inh 72 (no result: GSIS activator, MITF act)
C[C@@H]1CN([C@@H](C)CO)C(=O)c2cc(C#Cc3ccccc3F)cnc2O[C@@H]1CN(C)S(=O)(=O)c1ccccc1F	Env fusion inh 56.2[16.7 µM] (no result: Wnt act, MITF act)
Cc1ccc(C(=O)N2CCN(c3ccccc3)CC2)cc1S(=O)(=O)N1CCCC1	none (no result: Wnt act, Env fusion inh, GSIS activator, F508del corr)
COC(=O)C1=C(C)N(Cc2ccccc2)C(=S)N[C@H]1c1ccccc1	none
CN(/N=C/c1ccc2c(c1)OCO2)c1ccccc1	MITF act 118 (no result: Wnt act, F508del corr)
CC(C)CNS(=O)(=O)c1cc(C(=O)OCC(=O)N(C)C2CCS(=O)(=O)C2)c(Cl)cc1Cl (stereo unspecified)	Wnt act 53
COc1ccc(Nc2c3c(nc4ccccc24)CCC3)cc1	GSIS activator 74
O=C(O)CSc1nnc2c(n1)[nH]c1ccccc12	none
COc1ccc(-c2cc(-c3ccc(C)cc3)n[nH]2)c(O)c1	Wnt act 55
CC(C)CSc1nnc2c(n1)[nH]c1ccccc12	Wnt act 50 (no result: GSIS activator, F508del corr)
C=CCNc1ncnc2c1[nH]c1ccc(C)cc12	none (no result: Env fusion inh)
O=C(c1ccncc1)N1CC2(C1)[C@H](c1ccccc1)[C@H](CO)N2Cc1ccccn1	none (no result: Wnt act, Env fusion inh, MITF act)
O=C(NCCN1C(=O)C2C3C=CC(C3)C2C1=O)Nc1cccnc1 (stereo unspecified)	none
COc1cc(C)ccc1OCc1cc(C(=O)NCCN2CCOCC2)no1	MITF act 107 (no result: Env fusion inh)
CCCN(CC1CC1)C(=O)CSc1ncnc2sc(C)c(C)c12	Env fusion inh 69 (no result: Wnt act, F508del corr)
O=C(c1ccccc1)c1nnc(-c2ccccc2F)o1	Wnt act 60.5 (no result: GSIS activator, MITF act, F508del corr)
CCC(=O)c1ccc(OCc2ccc(C(=O)OC)cc2)c(OC)c1	none (no result: Wnt act, Env fusion inh, F508del corr)
CCOc1ccc(C(=O)Nc2ccc3[nH]ncc3c2)cc1	Wnt act 54.6 (no result: GSIS activator)
CCC(=O)Nc1cc2nn(-c3ccc(OC)cc3)nc2cc1C	GSIS activator 108 (no result: Wnt act, Env fusion inh, F508del corr)
Cc1noc(C)c1NC(=O)Nc1cccc2c1O[C@@H](CN(C)Cc1ccc(C(=O)Nc3ccccc3N)cc1)[C@@H](C)CN([C@@H](C)CO)C2=O	none (no result: Wnt act, Env fusion inh, MITF act)
F[B-](F)(F)COc1ccccc1	GSIS activator 88
CN1C(=O)c2cc(NC(=O)C3CCCC3)ccc2OC[C@H]2O[C@@H](CC(=O)NCCc3ccncc3)CC[C@@H]21	none (no result: Wnt act, Env fusion inh, MITF act)
O=C(O)c1ccc(-n2c(/C=C/c3cccc([N+](=O)[O-])c3)nc3ccccc3c2=O)cc1	none
CC1CCN(C(=O)c2cccc(S(=O)(=O)N3CCN(c4ccccc4)CC3)c2)CC1	GSIS activator 42
O=C(O)C[C@H]1CC[C@@H](NC(=O)c2ccccc2F)[C@@H](CO)O1	none (no result: Wnt act, MITF act)
O=C(NCCCN1CCOCC1)c1sc2cc(F)ccc2c1Cl	none (no result: F508del corr)

High-throughput results (PubChem BioAssay)
